Bioassay records (PubChem BioAssay)
Shown are actives, neighbours in structure and some others; about 4.6% of the full set was active somewhere.
TRHR ag: agonists of human TRH receptor | activation, % at 2 µM | P34981 | AID 493084 | TRHR cells, calcium flux fluo-8, FDSS agonist mode | 0.18% of 360,000 active; note: 0% is about no effect
Target sequence (P34981 whole entry, looked up): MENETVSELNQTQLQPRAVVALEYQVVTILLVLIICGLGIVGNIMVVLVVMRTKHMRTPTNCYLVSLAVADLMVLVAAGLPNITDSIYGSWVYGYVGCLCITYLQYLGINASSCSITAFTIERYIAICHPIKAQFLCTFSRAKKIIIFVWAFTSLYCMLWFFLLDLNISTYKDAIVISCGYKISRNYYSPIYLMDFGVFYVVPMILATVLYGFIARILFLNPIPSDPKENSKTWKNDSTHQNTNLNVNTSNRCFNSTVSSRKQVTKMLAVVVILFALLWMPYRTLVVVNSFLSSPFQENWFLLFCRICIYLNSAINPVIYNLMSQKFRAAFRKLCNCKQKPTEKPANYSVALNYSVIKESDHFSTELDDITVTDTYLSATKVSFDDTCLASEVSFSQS
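TRHR-expressing cells, plated overnight in medium with 10% serum, were loaded with fluo-8 calcium dye at room temperature. After a 10 s baseline, library compound was pin-added and calcium release was recorded kinetically (ex 480/em 530) as agonist response.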
D1 potentiator: enhances dopamine response at the human D1 receptor. AID 504651. 0.036% of 360,000 active. potentiation, % at 10 µM. P21728. HEK293 TREx D1 cells, calcium flux, dopamine EC20 potentiation; in the data active = potentiation above about 30%; note: 0% is about no effect
D1 agonist: agonists of human D1 dopamine receptor | HEK293 T-REx D1 cells, calcium flux, agonist mode | 1% of 360,000 active | activation, % at 2 µM | P21728; note: 0% is about no effect
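Tetracycline-induced HEK293 TREx D1 cells, force-coupled to calcium signalling, were dye-loaded with a no-wash calcium kit. Compound was pin-added after a 10 s baseline. Fluorescence was read kinetically at 1 cycle/s for 180 s, with calcium rises flagged as agonism.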
D1 antagonist: blocks dopamine activation of the human D1 receptor. P21728. HEK293 TREx D1 cells, calcium flux, dopamine EC80; hits give low values. activity change, negative = inhibition, % at 10 µM. 3.2% of 360,000 active; in the data active = activity change below about -30%; note: % is set by controls: 0 for no effect and ±100 for the full control effect
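Allosteric or orthosteric antagonism assessed as attenuation of the calcium response to EC80 dopamine, added 180 s after compound, in induced HEK293 Trex D1 cells loaded with no-wash calcium dye.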
TRHR enhancer: allosterically enhances the human TRH receptor; enhancement, % at 2 µM; AID 493056; 0.66% of 360,000 active; TRHR cells, fluo-8 calcium fluorescence, EC20 TRH enhancement; in the data active = enhancement above about 30%; note: 0% is about no effect
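TRHR-expressing cells loaded with fluo-8 calcium dye were read kinetically (ex 480/em 530) during compound addition, then stimulated with an EC20 of TRH (10 nM final). Enhancement of the Gq-mediated intracellular calcium response was scored.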
* = called active by the depositor; . = not tested or not shown; ! = not active in a repeat. Cut-off read from the data, not from the text of the source, unless noted: active = activation above about 30%; inactive = the rest.

SMILES | TRHR ag | D1 potentiator | D1 agonist | D1 antagonist | TRHR enhancer
Cc1ccc2c(CC(=O)NCCc3ccc(S(N)(=O)=O)cc3)coc2c1 | 1 | -4 | 2 | -8 | 0
COC(=O)CSc1nc2ccccc2o1 | 0 | -6 | 1 | -37* | -2
COc1ccccc1NC(=O)CSc1n[nH]c(Cc2ccccc2)n1 | 0 | -3 | 6 | -18 | -9
Cn1c2cc(S(C)=O)sc2c2cnn(Cc3ccccc3F)c(=O)c21 (stereo unspecified) | -1 | -4 | 1 | -14 | 1
Cn1nc(-c2ccccc2)cc1NC(=O)c1ccc(Cl)cc1 | 0 | -4 | 24 | 0 | -3
CC(Oc1ccc(C#N)cc1)C(=O)Nc1ccc(-n2cnnn2)cc1 (stereo unspecified) | 6 | -7 | 55* | -15 | 22
Cc1ccc(C=Nc2ccccc2C(N)=O)cc1 | 0 | -8 | 60* | -35* | -8
COc1ccc(NC(=O)c2ccc(Cl)nc2)cc1S(=O)(=O)N1CCOCC1 | 2 | 0 | 4 | -15 | -1
O=C(CNC(c1ccccc1)c1ccccc1)Nc1c(F)cccc1F | -1 | -4 | 0 | -38* | -3
Cc1c(O)c(S(=O)c2ccccc2)c(=O)n(-c2ccccc2)c1-c1ccccc1 (stereo unspecified) | 1 | -2 | 4 | 1 | 32*
COc1cccc(C2CC(C(F)(F)F)n3ncc(C(=O)NCc4ccco4)c3N2)c1 (stereo unspecified) | -1 | 9 | 3 | -9 | 32*
CCc1ccc(-n2c(=O)c3sc4ccccc4c3n(CC(=O)N3CCCC3)c2=O)cc1 | 0 | 4 | 0 | 6 | 0
O=S(=O)(NCc1ccccc1Cl)c1ccc(-n2cnnn2)cc1 | 0 | 3 | 2 | -8 | 9
COc1ccc(CNC(=O)C2=CC(c3ccc(C)cc3)=NS(=O)(=O)N2C)cc1 | 0 | -19 | -1 | -34* | 10
CCOC(=O)N1CCC2(CC1)OC(=O)C(C)=C2C(=O)NCc1ccc(C)cc1 | 0 | -2 | -1 | -4 | -3
Cc1cc(C)c(C(=O)Nc2ccc(S(=O)(=O)Nc3onc(C)c3C)cc2)c(C)c1 | 0 | -5 | -2 | -82* | -1
COc1cc(CNCCCN2CCOCC2)ccc1OCC(=O)NC(C)(C)C | 1 | -6 | 2 | 7 | -4
COc1cccc(C#Cc2c(CO)[nH]c3ccccc23)c1 | 0 | 2 | 7 | . | -1
COc1ccc(-c2noc(N3CCN(c4cccc(C)c4C)CC3)n2)cc1OC | 0 | 4 | 1 | -29 | -6
CCCCNc1nc2sc3c(c2c(=O)n1-c1cccc(Cl)c1)CCN(C)C3 | 1 | -5 | 3 | -39* | -2
COc1cccc(NC(=O)COC(=O)Cn2c(C)csc2=O)c1 | 0 | . | 3 | -94* | -1
CCOC(=O)c1c(NC(=O)COc2cccc(C)c2C)sc2c1CCCCC2 | -2 | 4 | 1 | -44* | 9
CCN(CC)CCNC(=O)CCc1c(C)nc2c(c(C)nn2-c2ccc(C)cc2)c1C | -1 | -16 | 17 | 3 | 30*
CCOc1ccccc1N(C)C(=O)Cn1cnc2sc(C)c(S(=O)(=O)N3CCC(C)CC3)c2c1=O | 0 | 4 | 5 | -4 | -7
CCc1ccc(NC(=O)COCc2cc(-c3ccc(F)cc3)on2)cc1 | 0 | 5 | 5 | -16 | -1
SMILES | TRHR ag | D1 potentiator | D1 agonist | D1 antagonist | TRHR enhancer
C=CCc1ccccc1OCC(O)CNC(C)C (stereo unspecified) | 1 | -5 | 4 | -36* | 3
CCn1ncc(C2=NOC(C(=O)NCC(C)C)C2)c1C (stereo unspecified) | 2 | -4 | 1 | 12 | -2
Cc1ccc(S(=O)(=O)Nc2cc(C)on2)cc1 | -1 | 0 | 2 | 2 | -6
Cc1cccc(N(CC(=O)NC2CCCC2)C(=O)CCCC(=O)Nc2ccccn2)c1 | 0 | 4 | 0 | -34* | -10
CC1=C(C)CC(C(=O)NCc2ccccn2)C(C(=O)O)C1 (stereo unspecified) | 1 | -4 | 3 | -91* | 3
NC(=O)C1CCN(C2CC(=O)NC2=O)CC1 (stereo unspecified) | -1 | -3 | 5 | -37* | 1
O=c1oc(-c2ccco2)nc2c1cnn2-c1ccccc1 | 0 | 4 | -1 | -19 | 3
O=S(=O)(c1ccc2ccccc2c1)n1nc(-c2ccco2)nc1NCc1ccc(F)cc1 | -3 | 1 | 0 | 6 | 5
COc1cccc(CNC(=O)Cn2c(=O)oc3cc(S(=O)(=O)N4CCCCCC4)ccc32)c1 | -1 | -2 | 8 | -13 | -1
Cc1cc(=O)n2nc(N3CCC(C(=O)Nc4ccc(C(C)C)cc4)CC3)sc2n1 | -1 | 1 | 0 | -3 | 2
C/C(=N\NC(=O)c1cc2ccccc2cc1O)c1ccc(C)o1 | 1 | 1 | 4 | -7 | 2
COc1cccc(S(=O)(=O)NCc2ccc(C(=O)Nc3ccc(Cl)c(Cl)c3)cc2)c1 | 4 | 0 | 23 | -15 | 14
O=C(NCc1ccc(F)cc1)c1cnc(N2CCOCC2)c2ccccc12 | 0 | -3 | 0 | 9 | 21
COc1ccc(S(=O)(=O)NCc2ccc3c(c2)OCO3)cc1C | 0 | -1 | 1 | -87* | 0
COc1cccc(NC(=S)N2CCCC2c2ccc(OC)c(OC)c2)c1 (stereo unspecified) | -1 | -5 | -1 | -61* | 5
CC(C(=O)Nc1ccccc1)n1nnc2sc3c(c2c1=O)CCCC3 (stereo unspecified) | -2 | 7 | -1 | 1 | -1
CC(Oc1cccc(Cl)c1)C(=O)Nc1ccc(S(=O)(=O)N(C)C2CCN(C)CC2)cc1 (stereo unspecified) | 4 | -8 | 94* | -62* | 0
Cn1ccsc1=NC(=O)c1ccccc1F | 0 | -6 | 1 | -5 | -4
COc1ccc(C(=O)Oc2ccc3ccc(=O)oc3c2)cc1OC | 0 | -5 | 0 | -6 | -4
CC(C)CNC(=O)Nc1ccc(F)c(Cl)c1 | 2 | -1 | 14 | -13 | -3
CCc1cccc(NC(=O)c2c(C)oc3ncnc(N4CCCCC4)c23)c1 | -1 | -2 | 8 | 9 | 14
O=C(OCc1nc2ccccc2s1)C1CCN(S(=O)(=O)c2cccs2)CC1 | 1 | -6 | 9 | -4 | -5
